Laboratory results: PubChem BioAssay (NCI)
The panel holds about 83,000 compounds, 20% with a hit somewhere; the sample as a whole holds those more often.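 Step 1: grow cells in 96-well plates. Step 2: add test compound at a single concentration. Step 3: incubate 48 h. Step 4: record percent growth.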 Calls of active or inactive are those of the source. Rule for the calls: active = growth percent below 10; inactive = the rest.

Experiments:
Assay in all cases: NCI-60 one-dose screen, 48 h (100 = growth as untreated, 0 = no growth, -100 = all killed)
HCT-15 colon = tested on: HCT-15 colon
HT29 colon = tested on: HT29 colon
SNB-75 CNS = tested on: SNB-75 CNS
SNB-19 CNS = tested on: SNB-19 CNS
U251 CNS = tested on: U251 CNS
PC-3 prostate = tested on: PC-3 prostate
SK-MEL-5 melanoma = tested on: SK-MEL-5 melanoma
UACC-62 melanoma = tested on: UACC-62 melanoma
LOX IMVI melanoma = tested on: LOX IMVI melanoma
SK-MEL-28 melanoma = tested on: SK-MEL-28 melanoma

Measured: growth

COc1ccc(C(=O)/C=C/c2ccc(OCc3cccc(C(F)(F)F)c3)c(OC)c2)cc1OC
inactive: HCT-15 colon; 10 µM 73% | HCT-15 colon; 100 µM 14.4% | HT29 colon; 10 µM 54.3% | HT29 colon; 100 µM 19.6% | SNB-75 CNS; 10 µM 93.6% | SNB-19 CNS; 10 µM 93.9% | U251 CNS; 10 µM 75% | PC-3 prostate; 10 µM 69.1% | SK-MEL-5 melanoma; 10 µM 76.5% | UACC-62 melanoma; 10 µM 78.4% | UACC-62 melanoma; 100 µM 20.7% | LOX IMVI melanoma; 10 µM 51% | LOX IMVI melanoma; 100 µM 10% | SK-MEL-28 melanoma; 10 µM 101% | SK-MEL-28 melanoma; 100 µM 46.3%
active: SNB-75 CNS; 100 µM -27.5% | SNB-19 CNS; 100 µM -21.9% | U251 CNS; 100 µM -51.7% | PC-3 prostate; 100 µM -7.78% | SK-MEL-5 melanoma; 100 µM -34.4%

CCN(Cc1ccccc1)c1ccc(/C=C2\COc3ccccc3C2=O)cc1
inactive: HCT-15 colon; 10 µM 94% | HCT-15 colon; 100 µM 23.6% | HT29 colon; 10 µM 99.7% | SNB-75 CNS; 10 µM 93.2% | SNB-75 CNS; 100 µM 57.6% | SNB-19 CNS; 10 µM 98.9% | SNB-19 CNS; 100 µM 50.4% | U251 CNS; 10 µM 96% | U251 CNS; 100 µM 19.1% | PC-3 prostate; 10 µM 87.1% | PC-3 prostate; 100 µM 26.5% | SK-MEL-5 melanoma; 10 µM 102% | UACC-62 melanoma; 10 µM 87% | UACC-62 melanoma; 100 µM 31% | LOX IMVI melanoma; 10 µM 96.3% | LOX IMVI melanoma; 100 µM 37.5% | SK-MEL-28 melanoma; 10 µM 99.9% | SK-MEL-28 melanoma; 100 µM 53.1%
active: HT29 colon; 100 µM 5.56% | SK-MEL-5 melanoma; 100 µM 6.96%

CN(C)CCNc1ncc(F)c(-c2cnc3cc(-c4cnn(C)c4)ccn23)n1
inactive: HCT-15 colon; 0.005 µM 99.2% | HCT-15 colon; 30 µM 31.2% | HT29 colon; 0.005 µM 99.7% | HT29 colon; 30 µM 42.8% | SNB-75 CNS; 0.005 µM 100% | SNB-75 CNS; 30 µM 50% | SNB-19 CNS; 0.005 µM 97% | SNB-19 CNS; 30 µM 73.4% | U251 CNS; 0.005 µM 96.3% | U251 CNS; 30 µM 75.9% | PC-3 prostate; 0.005 µM 103% | PC-3 prostate; 30 µM 44.9% | SK-MEL-5 melanoma; 10 µM unless noted 101% [0.005 µM] | UACC-62 melanoma; 0.005 µM 98% | UACC-62 melanoma; 30 µM 82.7% | LOX IMVI melanoma; 0.005 µM 98.6% | LOX IMVI melanoma; 30 µM 19.9% | SK-MEL-28 melanoma; 0.005 µM 105% | SK-MEL-28 melanoma; 30 µM 96.7%

CC(=O)/C=C/c1ccc(N(CCO)Cc2ccc(C(C)(C)C)cc2)cc1
active: HCT-15 colon; 100 µM -83% | HT29 colon; 100 µM -81.5% | SNB-75 CNS; 100 µM -92.3% | SNB-19 CNS; 100 µM -89.9% | U251 CNS; 100 µM -100% | PC-3 prostate; 100 µM -90.3% | SK-MEL-5 melanoma; 100 µM -99.5% | UACC-62 melanoma; 100 µM -86.3% | LOX IMVI melanoma; 100 µM -100% | SK-MEL-28 melanoma; 100 µM -90.7%
inactive: HCT-15 colon; 10 µM 62.5% | HT29 colon; 10 µM 59.4% | SNB-75 CNS; 10 µM 76.3% | SNB-19 CNS; 10 µM 102% | U251 CNS; 10 µM 75.9% | PC-3 prostate; 10 µM 66% | SK-MEL-5 melanoma; 10 µM 70% | UACC-62 melanoma; 10 µM 76.5% | LOX IMVI melanoma; 10 µM 62.4% | SK-MEL-28 melanoma; 10 µM 89.1%

CCCCC1=C(Br)C(=O)c2nc(C)ccc2C1=O
inactive: HCT-15 colon; 10 µM unless noted 95.5% | HT29 colon; 10 µM unless noted 107% | SNB-75 CNS; 10 µM unless noted 84.4% | SNB-19 CNS; 10 µM unless noted 92.5% | U251 CNS; 10 µM unless noted 89.6% | PC-3 prostate; 10 µM unless noted 80.3% | SK-MEL-5 melanoma; 10 µM unless noted 92.6% | UACC-62 melanoma; 10 µM unless noted 84.9% | LOX IMVI melanoma; 10 µM unless noted 89.1%

C=C1C(=O)O[C@H]2[C@H]1CC/C(COC(=O)NCCCCNC(=O)OC/C1=C/CC[C@@]3(C)O[C@H]3[C@H]3OC(=O)C(=C)[C@@H]3CC1)=C\CC[C@@]1(C)O[C@@H]21
inactive: HCT-15 colon; 10 µM unless noted 81.6% | SNB-75 CNS; 10 µM unless noted 49.5% | SNB-19 CNS; 10 µM unless noted 90.9% | U251 CNS; 10 µM unless noted 73.6% | PC-3 prostate; 10 µM unless noted 67.7% | SK-MEL-5 melanoma; 10 µM unless noted 76.8%
active: HT29 colon; 10 µM unless noted 5.38% | UACC-62 melanoma; 10 µM unless noted -20.8% | LOX IMVI melanoma; 10 µM unless noted -22.5%

COc1cc(OC)cc(-c2ccc(-c3ccc(C(=N)N)cn3)s2)c1
inactive: HCT-15 colon; 10 µM unless noted 41.7% | HT29 colon; 10 µM unless noted 37.2% | SNB-75 CNS; 10 µM unless noted 94.6% | SNB-19 CNS; 10 µM unless noted 92.1% | PC-3 prostate; 10 µM unless noted 69.1% | SK-MEL-5 melanoma; 10 µM unless noted 80.5% | UACC-62 melanoma; 10 µM unless noted 98.2% | LOX IMVI melanoma; 10 µM unless noted 14%
active: U251 CNS; 10 µM unless noted 5.78%

COC1/C=C/OC2(C)Oc3c(C)c(O)c4c(O)c(c(C=NOC(c5ccccc5)c5ccccc5)c(O)c4c3C2=O)NC(=O)/C(C)=C/C=C/C(C)C(O)C(C)C(O)C(C)C(OC(C)=O)C1C (stereo not given)
active: HT29 colon; 10 µM unless noted -12.1% | PC-3 prostate; 10 µM unless noted 9.81% | SK-MEL-5 melanoma; 10 µM unless noted 6.07% | UACC-62 melanoma; 10 µM unless noted -4.64% | LOX IMVI melanoma; 10 µM unless noted 0.468%
inactive: HCT-15 colon; 10 µM unless noted 13.2% | SNB-75 CNS; 10 µM unless noted 17.2% | SNB-19 CNS; 10 µM unless noted 30.8% | U251 CNS; 10 µM unless noted 10.4%
